Laboratory results: PubChem BioAssay (Tox21)
Inconclusive results are not listed. Calls of active or inactive are those of the source. Unless noted, the call rests on the fitted dose curve; in most records, active means well fitted curve in the direction sought with a large enough effect in the repeat runs; inconclusive means weak or mixed curves; inactive means no such curve, though single readings can be large; an effect the other way counts as inactive or inconclusive.

Tests used:
[1] = qHTS assay to identify small molecule agonists of the vitamin D receptor (VDR) signaling pathway - cell viability counter screen (AID 743224); further: nearly all actives have a fitted effect of over 50% in size; further: potency means the concentration at half of the fitted maximal effect
In short: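 In parallel with the bla FRET readout, cytotoxicity toward VDR-bla cells after 16 h compound exposure was assessed by CellTiter-Glo, with luminescence recorded after a 30 min room-temperature incubation.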

[2] = qHTS assay to identify small molecule antagonists of the vitamin D receptor (VDR) signaling pathway - cell viability counter screen (AID 743225); further: on the % scale 0 is the no-effect control and ±100 the full control effect; nearly all actives have a fitted effect of over 50% in size
In short: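 Viability counter screen run in the same wells as the beta-lactamase reporter assay: HEK 293T VDR-UAS-bla cells, 16 h compound exposure at 37C with 3 nM (final) 1-alpha,25-dihydroxyvitamin D3. CellTiter-Glo luminescence, 30 min, room temperature.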

[3] = qHTS assay to identify small molecule agonists of the NFkB signaling pathway (AID 1159509; active means well fitted curve in the direction sought with a large enough effect in the signal ratio in the repeat runs, not every such curve was filed as active; the % refers to the signal ratio; further: series mostly up to about 61 µM; on the % scale 0 is the no-effect control and ±100 the full control effect)
In short: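 Agonist activity was read as beta-lactamase-driven FRET change (460 and 530 nm emission, 405 nm excitation) following 1.5 hr substrate loading at room temperature. Beforehand, ME-180 NFkB-bla reporter cells were treated with compounds for 5 hr at 37 C.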

[4] = qHTS assay to identify small molecule agonists of the NFkB signaling pathway - cell viability counter screen (AID 1159515; calls by dose curve; further: nearly all actives have a fitted effect of over 55% in size; further: potency means the concentration at half of the fitted maximal effect)
In short: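 Plate 2,000 NFkB-bla ME-180 cells/well; incubate overnight. Add compounds, 5 hr at 37 C. Add FRET substrate, 1.5 hr RT. Add CellTiter-Glo, 30 min RT; read luminescence.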

[5] = qHTS assay to identify small molecule agonists of the endoplasmic reticulum stress response signaling pathway (AID 1159516; active means well fitted activation curve with a large enough effect in the signal ratio in the repeat runs, not every such curve was filed as active; the % refers to the signal ratio; further: on the % scale 0 is the no-effect control and ±100 the full control effect)
In short: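 Beta-lactamase expression from the ER stress response element in HeLa reporter cells is quantified with the LiveBLAzer B/G FRET substrate, read at 405 nm excitation after 2 hr at room temperature, following 5 hr compound treatment at 37 C.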

[6] = qHTS assay to identify small molecule antagonists of the retinoid-related orphan receptor gamma (ROR-gamma) signaling pathway - cell viability counter screen (AID 1159520); further: nearly all actives have a fitted effect of over 50% in size; further: potency means the concentration at half of the fitted maximal effect
In short: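 Tet-on ROR gamma CHO cells were given compounds for 2 hr, then doxycycline hyclate at 1 uM final, and incubated 16 hr at 37 C. Viability was measured as ATP content by CellTiter-Glo luminescence.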

[7] = molecular target: Nuclear receptor ROR-gamma (Homo sapiens) (UniProt P51449); experiment: qHTS assay to identify small molecule antagonists of the retinoid-related orphan receptor gamma (ROR-gamma) signaling pathway (AID 1159521; further: nearly all actives have a fitted effect of over 50% in size; further: potency means the concentration at half of the fitted maximal effect)
In short: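 Luminescence readout (ONE-Glo, 30 min RT) after 16 h doxycycline induction; loss of signal scored as antagonism. CHO cells with TET-inducible RORγ and RORE-LUC reporter; compounds added 2 h before 1 uM final doxycycline.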

[8] = qHTS assay to identify small molecule agonists of the AP-1 signaling pathway - cell viability counter screen (AID 1159525; calls by dose curve; further: nearly all actives have a fitted effect of over 55% in size)
In short: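 Same-well cytotoxicity counter screen of the Tox21 10K library in ME-180 cells. The readout is ATP-dependent luminescence after 5 h compound treatment. Data are normalised to DMSO and tetra n-octyl ammonium bromide controls.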

[9] = qHTS assay to identify small molecule agonists of the AP-1 signaling pathway (AID 1159526; calls by dose curve; further: on the % scale 0 is the no-effect control and ±100 the full control effect)
[10] = molecular target: Retinoic acid receptor RXR-alpha (Homo sapiens) (UniProt P19793); experiment: qHTS assay to identify small molecule agonists of the RXR signaling pathway (AID 1159527; calls by dose curve; further: on the % scale 0 is the no-effect control and ±100 the full control effect; nearly all actives have a fitted effect of over 35% in size)
In short: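 Agonist mode; 9-cis retinoic acid positive control. HEK 293T UAS-bla reporter cells, 2% charcoal-stripped FBS, 16 hr compound exposure at 37 C/5% CO2. LiveBLAzer B/G FRET substrate 2 hr RT; ex 405, em 460/530 nm.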

[11] = qHTS assay to identify small molecule antagonists of the retinoid acid receptor (RAR) signaling pathway - cell viability counter screen (AID 1159551); further: nearly all actives have a fitted effect of over 35% in size; further: potency means the concentration at half of the fitted maximal effect
In short: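 Viability of C3RL4 cells is quantified from ATP by luminescence after 6 h treatment at 37 C with compounds and 1 uM retinol.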

[12] = qHTS assay to identify small molecule antagonists of the retinoic acid receptor (RAR) signaling pathway (AID 1159552; further: nearly all actives have a fitted effect of over 50% in size; further: potency means the concentration at half of the fitted maximal effect)
In short: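 Luminescence from a RARE luciferase reporter in C3RL4 cells served as read-out. Cells received compounds together with 1 uM final retinol and incubated 6 hr at 37 C before detection reagent was added for 30 min at room temperature.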

[13] = qHTS assay to identify small molecule agonists of the RXR signaling pathway - cell viability counter screen (AID 1159529)
In short: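 Luminescence from CellTiter-Glo (30 min, RT) measured viability in the same wells as the beta-lactamase reporter readout. Cells: GeneBLAzer RXR-alpha HEK 293T, 2% charcoal-stripped FBS. Compound exposure 16 hr, 37 C.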

[14] = qHTS assay to identify small molecule agonists of the retinoic acid receptor (RAR) signaling pathway (AID 1159553); further: potency means the concentration at half of the fitted maximal effect
In short: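 Compounds dissolved in DMSO were pinned onto C3RL4 cells seeded the previous day, and plates were held 6 hr at 37 C. RARE-driven luciferase output was then read by luminescence.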

[15] = qHTS assay to identify small molecule antagonists of the estrogen related receptor (ERR) signaling pathway - cell viability counter screen (AID 1224818);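 further: series mostly up to about 46 µM; viability measured after 17.5 h of compound exposure; on the % scale 0 is the no-effect control and ±100 the full control effect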
In short: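 Cytotoxicity check run alongside the ERR antagonist screen: cells exposed to test compounds 17.5 h at 37 C, viability taken as CellTiter-Fluor fluorescence intensity.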

[16] = qHTS assay to identify small molecule antagonists of the estrogen related receptor signaling pathway with the pleiotropic PPARgamma coactivator (PGC) cell viability counter screen (AID 1224822)
In short: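 Viable cell signal (CellTiter-Fluor, 30 min, 37 C/5% CO2) was measured in PGC/ERR cells after a 17.5 h compound incubation.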

Chain of Retinoic acid receptor RXR-alpha (Homo sapiens) (P19793 whole entry, looked up): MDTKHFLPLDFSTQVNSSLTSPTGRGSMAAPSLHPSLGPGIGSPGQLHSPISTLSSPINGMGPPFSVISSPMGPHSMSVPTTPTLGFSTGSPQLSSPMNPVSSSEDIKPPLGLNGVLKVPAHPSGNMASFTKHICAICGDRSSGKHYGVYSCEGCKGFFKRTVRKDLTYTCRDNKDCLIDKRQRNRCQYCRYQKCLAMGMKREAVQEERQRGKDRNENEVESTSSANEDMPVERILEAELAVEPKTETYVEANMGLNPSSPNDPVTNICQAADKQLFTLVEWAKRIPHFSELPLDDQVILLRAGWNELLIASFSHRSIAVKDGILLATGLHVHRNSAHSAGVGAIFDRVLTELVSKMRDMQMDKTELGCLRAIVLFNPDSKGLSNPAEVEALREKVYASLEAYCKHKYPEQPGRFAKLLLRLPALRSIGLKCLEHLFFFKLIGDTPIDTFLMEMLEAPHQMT

COc1ccc(C(=O)NCc2ccc(OCCN(C)C)cc2)cc1OC
inactive: Potency [1] | Potency [2] | outcome [3] | Potency [4] | Potency [5] | Potency [6] | Potency [7] | Potency [8] | outcome [9] | Potency [10] | Potency [11]

O=C(NS(=O)(=O)/C=C/c1ccccc1)c1ccc(F)cc1Cl
inactive: Potency [1] | Potency [2] | outcome [3] | Potency [4] | Potency [5] | Potency [6] | Potency [7] | Potency [8] | outcome [9] | Potency [11] | Potency [12]

CC(C)COC(=O)c1ccc(O)cc1
inactive: Potency [1] | Potency [2] | outcome [3] | Potency [4] | Potency [5] | Potency [6] | Potency [7] | Potency [8] | Potency [10] | Potency [11]

O=C(O)c1cc(Cl)cc(Cl)c1O
inactive: Potency [1] | Potency [2] | outcome [3] | Potency [4] | Potency [5] | Potency [6] | Potency [8] | outcome [9] | Potency [10] | Potency [13] | Potency [11]

CC(CN(CCN(CC(C)OCCO)CC(C)OCCO)CC(C)OCCO)OCCO (stereo not given)
inactive: Potency [1] | Potency [2] | outcome [3] | Potency [4] | Potency [5] | Potency [6] | Potency [7] | Potency [8] | outcome [9] | Potency [13] | Potency [11] | Potency [14]

CCC(Cl)CC(Cl)C(Cl)C(Cl)C(Cl)C(C)Cl (stereo not given)
inactive: activity change, negative = cytotoxicity [1] -2.44% [at 13.2 µM] | viability change, negative = cytotoxic [2] 6.69% [at 15.1 µM] | activation [3] -0.489% [at 15.1 µM] | activity, negative = cytotoxic [4] 0.94% [at 15.1 µM] | activation [5] -4.87% [at 15.1 µM] | activity, negative = cytotoxicity [6] 0.516% [at 19 µM] | viability change, negative = cytotoxic [8] -14.2% [at 15.8 µM] | activation [9] 9.95% [at 15.8 µM] | activation [10] -0.0074% [at 15.8 µM] | activity change, negative = cytotoxicity [13] -9.76% [at 15.8 µM] | activity change, negative = cytotoxicity [11] 0.117% [at 19 µM] | activity, negative = inhibition [12] 84.9% [at 19 µM]
active: Potency [14] 0.133 µM

CC(C)(C)C(O)/C=C/c1ccc2c(c1)OCO2 (stereo not given)
inactive: Potency [1] | Potency [2] | outcome [3] | Potency [4] | Potency [5] | Potency [6] | Potency [7] | Potency [8] | Potency [10] | Potency [13] | Potency [11]

O=C(C(=O)c1ccco1)c1ccco1
inactive: Potency [2] | outcome [3] | Potency [4] | Potency [5] | Potency [6] | Potency [7] | Potency [8] | outcome [9] | Potency [11]

COc1ccc(-c2cc(C(F)F)nn2-c2ccc(S(N)(=O)=O)cc2)cc1F
inactive: Potency [2] | outcome [3] | Potency [4] | Potency [5] | Potency [6] | Potency [7] | Potency [8] | outcome [9] | Potency [13] | Potency [14]

CO[C@@H]1[C@@H](OC)[C@H](C)[C@@](O)(CC(=O)O)O[C@H]1[C@H](C)[C@H]1O[C@@]2(CC[C@@](C)([C@H]3CC[C@@](C)([C@@H]4O[C@@H]([C@H]5O[C@](C)(O)[C@H](C)C[C@@H]5C)C[C@@H]4OC4C[C@H](OC)[C@@H](OC)[C@H](C)O4)O3)O2)C[C@H](O)[C@H]1C (stereo not given in full)
active: Potency [1] 5.96 µM | Potency [6] 9.44 µM | Potency [7] 0.237 µM
inactive: outcome [3] | Potency [4] | Potency [5]

CN1C(CSCC(F)(F)F)Nc2cc(Cl)c(S(N)(=O)=O)cc2S1(=O)=O (stereo not given)
inactive: Potency [1] | Potency [2] | outcome [3] | Potency [4] | Potency [5] | Potency [6] | Potency [8] | outcome [9] | Potency [10] | Potency [13] | Potency [11] | Potency [12] | Potency [14]

CC(=O)OCC1=C(C(=O)O)N2C(=O)[C@@H](NC(=O)CSc3ccncc3)[C@H]2SC1
inactive: Potency [1] | Potency [2] | outcome [3] | Potency [4] | Potency [5] | Potency [6] | Potency [7] | Potency [8] | Potency [13] | Potency [11]

CCc1ccc(C)cc1
inactive: Potency [1] | Potency [2] | outcome [3] | Potency [4] | Potency [5] | Potency [6] | Potency [7] | Potency [8] | outcome [9] | Potency [13] | Potency [11] | Potency [14]

CCN(Cc1cccc(S(=O)(=O)O)c1)c1ccc(C(=C2C=CC(=[N+](CC)Cc3cccc(S(=O)(=O)O)c3)C=C2)c2ccc(O)cc2S(=O)(=O)[O-])cc1
active: Potency [4] 26.5 µM | Potency [6] 10.5 µM | Potency [7] 14.8 µM | Potency [11] 14.8 µM | Potency [12] 9.32 µM
inactive: outcome [3] | Potency [5] | outcome [9] | Potency [10]

CCCCCCC(CO)CCCC (stereo not given)
inactive: Potency [1] | Potency [2] | outcome [3] | Potency [4] | Potency [5] | Potency [6] | Potency [7] | Potency [8] | Potency [10] | Potency [13] | Potency [11] | Potency [12] | Potency [14]

CC(=O)OCC(=O)[C@@]1(OC(C)=O)[C@@H](C)C[C@H]2[C@@H]3C[C@H](F)C4=CC(=O)C=C[C@]4(C)[C@@]3(F)[C@@H](O)C[C@@]21C
inactive: Potency [1] | Potency [2] | outcome [3] | Potency [4] | Potency [5] | Potency [6] | Potency [7] | Potency [8] | outcome [9] | Potency [13] | Potency [11]

Cc1cc(CCCOc2c(C)cc(-c3noc(C(F)(F)F)n3)cc2C)on1
inactive: Potency [1] | Potency [2] | outcome [3] | Potency [4] | Potency [5] | Potency [6] | Potency [7] | Potency [8] | Potency [13] | Potency [12]

CC1CCc2nccnc21 (stereo not given)
inactive: Potency [1] | Potency [2] | outcome [3] | Potency [4] | Potency [5] | Potency [6] | Potency [7] | Potency [8] | outcome [9] | Potency [11] | Potency [12] | Potency [14]

CC[C@H]1OC(=O)[C@H](C)[C@@H](O[C@H]2C[C@@](C)(OC)[C@@H](O)[C@H](C)O2)[C@H](C)[C@@H](O[C@@H]2O[C@H](C)C[C@H](N(C)C)[C@H]2O)[C@](C)(O)C[C@@H](C)/C(=N\OCOCCOC)[C@H](C)[C@@H](O)[C@]1(C)O
inactive: Potency [1] | outcome [3] | Potency [4] | Potency [5] | Potency [6] | Potency [8] | outcome [9] | Potency [10] | Potency [13] | Potency [11] | Potency [14]

COC(=O)Nc1nc2ccc(C(=O)C3CC3)cc2[nH]1
inactive: Potency [1] | Potency [2] | outcome [3] | Potency [4] | Potency [5] | Potency [6] | Potency [7] | Potency [8] | outcome [9] | Potency [13] | Potency [11] | Potency [12]

Nc1nc2ccc(OC(F)(F)F)cc2s1
inactive: Potency [1] | outcome [3] | Potency [4] | Potency [5] | Potency [6] | Potency [7] | Potency [8] | Potency [10] | Potency [13] | Potency [11] | Potency [12] | outcome [15] | outcome [16]
